# Source: PubChem
# Wnt bcat act: activates Wnt/beta-catenin signaling in a reporter cell assay | activator, plate reader | activation, % at 9.35 µM | 1.2% of 300,000 active; in the data active = activation above about 30%, passing the limit was not always enough; inconclusive = no clear call, values can overlap the other calls;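 also: 0% = neutral control wells and 100% = positive control wells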
# MITF TRPM1 HTS: activators of MITF-driven TRPM1 promoter activity in SK-MEL-5 cells; activation, % at 12.5 µM; SK-MEL-5 TRPM1-promoter luciferase, 24 h; % of positive control, neutral wells = 0; 0.75% of 300,000 active;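 active = mean activation of at least 80% with every replicate also reaching 80%; inconclusive = mean reaches 80% but some replicate falls short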;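 also: 0% = neutral control wells and 100% = parthenolide positive control wells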
# esBAF inh: inhibitors of esBAF chromatin remodeling in mouse ES cells. AID 602393. 2% of 350,000 active. reporter increase, % at 12.5 µM. Bmi1-luciferase knock-in reporter, 24 h; 100% = twice the neutral-well signal; in the data active = activation above about 40%; inconclusive = no clear call, values can overlap the other calls;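 also: 0% = median of the plate's neutral control wells and 100% = double that signal; a rise in the Bmi1 reporter signal indicates esBAF inhibition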
# PHOSPHO1 block: PHOSPHO1 (human) inhibition. Q8TCT1. inhibition, % at 13.3 µM. recombinant PHOSPHO1, absorbance phosphatase assay. AID 1565. 1.1% of 290,000 active; in the data active = inhibition above about 60%
# Target sequence (Q8TCT1 whole entry, looked up): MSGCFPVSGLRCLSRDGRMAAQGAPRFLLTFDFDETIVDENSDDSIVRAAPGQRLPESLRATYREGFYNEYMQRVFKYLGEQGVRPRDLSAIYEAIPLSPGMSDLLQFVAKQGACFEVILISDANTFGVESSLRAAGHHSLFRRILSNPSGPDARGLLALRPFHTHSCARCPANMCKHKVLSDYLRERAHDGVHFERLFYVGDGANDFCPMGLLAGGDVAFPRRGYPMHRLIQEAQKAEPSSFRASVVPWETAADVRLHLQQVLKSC
# A3A deaminase: human APOBEC3A DNA deaminase inhibition; inhibition, % at 20 µM; recombinant A3A, FAM/TAMRA ssDNA deamination fluorescence; 0.41% of 330,000 active;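 active = at least 40% inhibition at 20 µM here, with at most 30% in a related deaminase screen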;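 also: plate controls were A3A with DMSO for no effect and wells lacking A3A enzyme for full effect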
# Target sequence (P31941 whole entry, looked up): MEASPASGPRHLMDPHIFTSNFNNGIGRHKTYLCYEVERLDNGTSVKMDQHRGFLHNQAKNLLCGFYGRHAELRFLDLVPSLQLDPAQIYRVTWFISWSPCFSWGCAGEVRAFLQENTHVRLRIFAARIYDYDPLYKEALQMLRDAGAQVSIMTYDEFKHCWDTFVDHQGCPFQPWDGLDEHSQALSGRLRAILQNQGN
# A3G deaminase: blocks human APOBEC3G single-stranded DNA deamination; inhibition, % at 20 µM; 0.28% of 330,000 active; recombinant A3G, ssDNA deamination FAM/TAMRA fluorescence; Q9HC16;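 active = inhibition of at least 40% at 20 µM, with no more than 30% in the related APOBEC3A deaminase screen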;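 also: plate controls were DMSO wells with A3G for no effect and wells lacking A3G enzyme for full effect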
# Active calls of the source: *; u = inconclusive; x = no result given. The list is not random: actives were taken first. Their share in the collection is about 3.6%.
SMILES,Wnt bcat act,MITF TRPM1 HTS,esBAF inh,PHOSPHO1 block,A3A deaminase,A3G deaminase
COc1ccc(NC(=O)Nc2ccc3c(c2)[C@H]2C[C@H](CC(=O)NCc4ccc5c(c4)OCO5)O[C@H](CO)[C@H]2O3)cc1,x,x,-3,x,x,x
COc1ccc(NC(=O)N(C)C[C@@H]2Oc3ccc(NC(=O)CCN4CCOCC4)cc3CC(=O)N([C@@H](C)CO)C[C@@H]2C)cc1,x,x,-2,x,x,x
O=C(NCC[C@@H]1CC[C@H](NC(=O)C2CCOCC2)[C@H](CO)O1)c1ccc(F)cc1,x,x,-3,x,x,x
COc1cc(/C=C/C(=O)N2C(=O)c3cccc(N)c3C2=O)cc(OC)c1OC,135*,-12,20,-1,-2,-6
COc1ccc2[nH]c3c(=O)n(CCCCC(=O)N4CCC(C(N)=O)CC4)c(=S)[nH]c3c2c1,-4,5,4,104*,-9,27
Cc1nc(-c2coc3cc(O)c(C)cc3c2=O)cs1,x,-17,x,16,-2,-6
CCC(Oc1ccccc1)C(=O)Nc1nc2ccccc2[nH]1 (stereo not given),7,41,53*,32,-6,-4
CCOC(=O)c1sc2nc(C3CC3)cc(-c3ccc(OC)cc3)c2c1N,x,-5,-6,74*,-9,0
Cn1c(=O)c(C(=O)NCC2CCCO2)c(O)c2ccccc21 (stereo not given),39*,54,u,1,-13,-8
CC(C)NC(=O)c1ccc(-c2ccc(Cl)c(C(F)(F)F)c2)o1,x,0,x,5,-1,-6
O=C(Nc1ccc(N2CCCC2)cc1)c1cccc(Cl)c1,33*,102*,-7,16,-1,-9
Nc1ccc(C(=O)N/N=C/c2ccccc2)cc1,22,84*,x,-16,0,-4
CC(=O)Nc1ccc(C(=O)COC(=O)c2ccco2)c(F)c1,-3,18,44*,x,0,-1
CCOC(=O)c1cnc2c(ccc3ccccc32)c1N,10,x,45*,10,-1,-2
O=C(Nc1sc2c(c1C(=O)O)CCCC2)c1ccc(Cl)cc1,0,15,u,15,0,-2
COc1ccc(-c2nc3ccccc3c(=O)n2-c2c(C)n(C)n(-c3ccccc3)c2=O)cc1,-2,1,-5,24,3,9
CC(=O)N1c2ccccc2[C@@H](C)[C@@H]1C,-4,-10,-3,x,2,1
COC1=C/C(=C/c2c(O)c(C#N)c3ccccn23)C=CC1=O,34*,0,55*,-3,5,-1
COc1ccc(C(=O)c2c3ccc(OC)cc3[n+]([O-])n2Cc2ccc(C(N)=O)cc2)cc1,27,50,61*,x,5,2
Cc1cc(C)c(C#N)c(N2CCSCC2)n1,62*,14,-8,9,0,-2
CC(=O)NC(CC(=O)O)c1ccccc1 (stereo not given),-2,5,-8,0,2,1
C[C@H](CO)N1C[C@H](C)[C@H](CN(C)C(=O)C2CCCCC2)Oc2cc(C#C[C@@H](C)O)ccc2S1(=O)=O,x,x,-4,x,x,x
CN1c2ccc(-c3cccc(C#N)c3)cc2[C@H]2[C@H](CCN2S(=O)(=O)c2ccc(F)cc2)[C@@H]1CO,x,x,-2,x,x,x
O=C(O)COn1c(-c2ccccc2)nc2ccc([N+](=O)[O-])cc21,12,59,49*,42,29,25
Fc1ccc(OCc2nc(-c3cccs3)no2)cc1,12,72,u,45,-2,-9
SMILES,Wnt bcat act,MITF TRPM1 HTS,esBAF inh,PHOSPHO1 block,A3A deaminase,A3G deaminase
COc1ccccc1-c1cnc2c(Nc3cccc(OC(F)(F)C(F)F)c3)nccn12,-1,x,14,x,x,x
CSc1nc2ccc(NC(=O)c3cccs3)cc2s1,20,90*,78*,x,-3,-8
O=C(OCC(=O)N1CCCc2ccccc21)c1ccccc1[N+](=O)[O-],-2,84*,111*,x,-1,-13
O=C(c1cc(COc2ccc(F)cc2F)on1)N1CCCC(c2ccccc2)C1 (stereo not given),3,11,x,60*,2,-4
O=C(NCC1CCCO1)c1ccc(/C=N/O)nc1 (stereo not given),-1,x,1,16,-6,-6
Cc1ccc(C)c(OCc2n[nH]c(=S)o2)c1,2,-5,x,-12,4,-3
Cc1noc(C)c1NC(=O)Nc1ccc2c(c1)C(=O)N([C@@H](C)CO)C[C@H](C)[C@@H](CN(C)S(=O)(=O)c1cccs1)O2,x,x,2,x,x,x
Cc1csc(Nc2ccccc2C(F)(F)F)n1,x,1,x,-13,-5,-7
Cc1ccccc1Nc1nc(N)nc(CSc2ccc(F)cc2)n1,17,89*,u,-16,-2,-8
COc1ccc(CCNC(=O)c2ccc3ccccc3n2)cc1OC,-3,-2,-5,41,-2,-7
COc1ccccc1C1CC(c2cccs2)=Nc2ccccc2S1 (stereo not given),41*,3,53*,94*,-3,-1
Cc1ccc2nc(-c3ccc(F)cc3)c(Cc3cccc(Cl)c3)n2c1,24,x,48*,x,x,x
COc1ccccc1NC(=O)CSc1nnc(-c2ccc(NC(C)=O)cc2)n1C,x,5,-9,106*,21,0
CO[C@@H]1CN(C)C(=O)c2ccc(NC(=O)c3cc(C)on3)cc2OC[C@@H](C)N(S(=O)(=O)c2cccc(Cl)c2)C[C@H]1C,x,x,11,x,x,x
O=S(=O)(c1cccs1)N1CCCc2cccc(O)c21,48*,95*,45*,12,-4,-2
Cc1ccc(S(=O)(=O)Nc2cccc3c2O[C@@H](CN(C)Cc2ccc(-c4ccccc4)cc2)[C@@H](C)CN([C@@H](C)CO)C3=O)cc1,x,x,-3,x,x,x
Cc1nn(-c2ccccc2)nc1C(=O)NN,36*,0,4,33,0,-5
c1ccc2nc(-c3nccs3)ccc2c1,8,91*,x,21,-1,-12
CC(C)(C)S(=O)(=O)c1cnc2c(-c3ccc(Cl)cc3)cnn2c1N,2,8,31,23,-4,-5
N#C/C(=C1/CCCCCN1)c1nc2ccccc2s1,x,1,57*,9,-2,-6
CC(C)C(=O)Nc1ccc(C(=O)c2ccccc2)cc1,29,50,67*,3,-2,-3
N/C(=N\OC(=O)c1ccccc1)c1ccn[nH]1,49*,19,25,38,-3,-8
CO[C@@H]1CN(C)C(=O)c2cc(NC(=O)Nc3cccc(F)c3)ccc2OC[C@@H](C)N(C(=O)Nc2c(C)noc2C)C[C@@H]1C,x,x,7,x,x,x
CO[C@@H]1CN(C)C(=O)c2cc(NC(=O)c3ccc(Oc4ccccc4)cc3)ccc2OC[C@@H](C)NC[C@H]1C,x,x,1,x,x,x
COC(=O)C1CCN(C(=O)C2CCC(=O)N(CCc3cccc(F)c3)C2)CC1 (stereo not given),3,19,53*,24,-1,-2
Cc1c(C(=O)Nc2ccc3c(c2)OCCO3)cnn1C,9,-6,-40,37,-2,-15
